Key:
Details in all cases: concentration: 1 μM, replicates: in singlicate; n = 1
[1] = tested on: MYO3A
[2] = tested on: MYO3B
[3] = tested on: T1, NDR1
T1 construct: gene STK38

[4] = tested on: NDR2
[5] = tested on: NEK10
[6] = tested on: NEK11
[7] = tested on: NEK1
[8] = tested on: NEK2
[9] = tested on: NEK3
[10] = tested on: NEK4
[11] = tested on: NEK5
[12] = tested on: NEK6
[13] = tested on: NEK7
[14] = tested on: NEK9
[15] = tested on: T2, NIK
T2 construct: gene MAP3K14

[16] = tested on: T3, NIM1
T3 construct: gene MGC42105

[17] = tested on: NLK
[18] = tested on: T4, OSR1
T4 construct: gene OXSR1

[19] = tested on: PAK1
[20] = tested on: PAK2
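Further: KINOMEscan kinase panel screen.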

SMILES	%Inh [1]	%Inh [2]	%Inh [3]	%Inh [4]	%Inh [5]	%Inh [6]	%Inh [7]	%Inh [8]	%Inh [9]	%Inh [10]	%Inh [11]	%Inh [12]	%Inh [13]	%Inh [14]	%Inh [15]	%Inh [16]	%Inh [17]	%Inh [18]	%Inh [19]	%Inh [20]
Cc1ccc(-c2nc(Nc3ccncc3)c3ccccc3n2)s1 [GSK189015]	0%	0%	0%	0%	4%	0%	0%	20%	5%	0%	9%	1%	16%	15%	4%	0%	53%	9%	11%	11%
COc1ccc(CSc2nnc(-c3ccc4nccn4c3)o2)cc1C(F)(F)F	2%	0%	14%	12%	13%	0%	3%	0%	0%	4%	4%	10%	7%	0%	0%	0%	18%	8%	15%	61%
Cc1ccc(NC(=O)Nc2ccc(Cl)c(C(F)(F)F)c2)cc1-c1ccc(C(=O)Nc2ccncc2)cc1 [GSK1398470]	60%	0%	23%	0%	2%	0%	0%	23%	2%	17%	11%	12%	2%	20%	0%	0%	21%	35%	19%	19%
COc1ccc(Nc2nccc(NCCNC(=O)Nc3cc(C)ccc3C)n2)cc1 [GSK1379899]	0%	0%	0%	0%	2%	11%	0%	0%	0%	4%	0%	0%	8%	5%	11%	0%	0%	2%	0%	0%
O=C(Nc1n[nH]c2cc(-c3ccsc3)ccc12)C1CC1 [SB-732932]	12%	0%	18%	0%	0%	41%	0%	21%	24%	3%	0%	12%	6%	0%	26%	5%	46%	27%	9%	45%
Cc1c(Cn2c(C)c(C)n3c(=O)cc(N4CCOCC4)nc23)cccc1C(F)(F)F [GSK2328680]	0%	0%	0%	2%	0%	5%	0%	8%	0%	19%	0%	0%	0%	12%	9%	11%	12%	11%	0%	0%
COc1ccc(Nc2nccc(N3CCC(NC(=O)c4cc5ccccc5s4)C3)n2)cc1 (stereo not shown) [GSK1379738]	11%	0%	0%	0%	16%	0%	2%	1%	15%	0%	19%	0%	0%	0%	1%	9%	20%	0%	2%	0%
Cn1cncc1-c1cc2c(Nc3ccc(OCc4ccccc4)cc3)ncnc2cn1 [GW281179]	10%	0%	10%	0%	17%	13%	0%	0%	0%	5%	26%	0%	0%	45%	3%	21%	29%	14%	10%	19%
CC(C)c1ccc(O)cc1Nc1ccnc2ccc(C(F)(F)F)cc12 [GW482059]	0%	0%	0%	0%	0%	22%	0%	2%	0%	0%	0%	0%	0%	0%	0%	0%	0%	1%	0%	6%
CNc1nc(-c2ccc3c(N)n[nH]c3c2)cc(N2C[C@@H](C(=O)Nc3ccccc3)CC[C@H]2C)n1 [GSK2298859]	27%	0%	22%	0%	13%	0%	0%	0%	0%	0%	7%	0%	0%	4%	0%	0%	0%	10%	0%	0%
COC(=O)C(Cc1ccccc1)NC(=O)NC1CCN(c2ccnc(Nc3ccc(F)cc3)n2)C1 (stereo not shown) [GSK1379714]	0%	20%	13%	14%	14%	44%	0%	0%	1%	0%	12%	0%	0%	17%	50%	33%	6%	5%	9%	5%

Reference: paper PMC5540273 (PLoS ONE, 2017)
